# Menin-MLL TR inh – qHTS Assay for Inhibitors Targeting the Menin-MLL Interaction in MLL Related Leukemias: Competition With Texas Red Labeled MLL-derived Mutant Peptide; Potency, µM (titrated, usually from 61.6 µM), for inactives: at the highest dose FP activity change, negative = inhibition, most hits filed as inhibitors; Menin + Texas Red MLL mutant peptide, fluorescence polarization; 270,000 compounds, 0.23% hits; active = well fitted inhibition curve with a large enough effect in the polarisation, with a control signal flat, not every such curve was filed as active; inconclusive = small, poorly fitted or top-dose-only effect, or effect the other way, or a change in a side signal; inactive = no such curve, though single readings can be large or run the other way; the % refers to the polarisation; also: potency is read from the fitted curve at half-maximal effect; % of control where 0% means no effect
# Mm-Cpn inhibitor – Inhibitors of TCP-1 ring complex (TRiC) of Methanococcus maripaludis (MmCpn): qHTS. 330,000 compounds, 0.031% hits. purified Mm-Cpn ATPase, ADP Transcreener TR-FRET. AID 504842, 2011. Potency, µM (top dose mostly 76.9 µM), for inactives: at the highest dose activity, negative = inhibition, hits mostly inhibitors; also: potency is read from the fitted curve at half-maximal effect; % is scaled to controls: 0 for no effect and ±100 for the full control effect; nearly all actives have a fitted effect of over 80% in size
#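 Purified archaeal Mm-CPN (25nM final) preincubated 10 min at 37degC with compound, then 10uM ATP for 30 min at 37degC; ADP measured by HTRF Transcreener TR-FRET; buffer 30 mM TRIS pH 7.4, 100mM KCl, 5mM MgCl2, 1mM DTT.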
# CXXC DNA block – qHTS Fluorescence Polarization Assay for Inhibitors of MLL CXXC domain - DNA interaction | MLL-CXXC / FITC-HOXA9 DNA fluorescence polarization | Histone-lysine N-methyltransferase 2A (Homo sapiens), Q03164 | Potency, µM (highest dose often 115 µM), for the others: at the highest dose activity change, negative = inhibition, usual class: inhibitors | 290,000 compounds, 0.037% hits | AID 2662, 2010; active = well fitted inhibition curve with a large enough effect in the polarisation, with a control signal flat, not every such curve was filed as active; inconclusive = small, poorly fitted or top-dose-only effect, or effect the other way, or a change in a side signal; inactive = no such curve, though single readings can be large or run the other way; the % refers to the polarisation; also: potency is read from the fitted curve at half-maximal effect
# Target sequence (Q03164 whole entry, looked up, the tested form may be a part): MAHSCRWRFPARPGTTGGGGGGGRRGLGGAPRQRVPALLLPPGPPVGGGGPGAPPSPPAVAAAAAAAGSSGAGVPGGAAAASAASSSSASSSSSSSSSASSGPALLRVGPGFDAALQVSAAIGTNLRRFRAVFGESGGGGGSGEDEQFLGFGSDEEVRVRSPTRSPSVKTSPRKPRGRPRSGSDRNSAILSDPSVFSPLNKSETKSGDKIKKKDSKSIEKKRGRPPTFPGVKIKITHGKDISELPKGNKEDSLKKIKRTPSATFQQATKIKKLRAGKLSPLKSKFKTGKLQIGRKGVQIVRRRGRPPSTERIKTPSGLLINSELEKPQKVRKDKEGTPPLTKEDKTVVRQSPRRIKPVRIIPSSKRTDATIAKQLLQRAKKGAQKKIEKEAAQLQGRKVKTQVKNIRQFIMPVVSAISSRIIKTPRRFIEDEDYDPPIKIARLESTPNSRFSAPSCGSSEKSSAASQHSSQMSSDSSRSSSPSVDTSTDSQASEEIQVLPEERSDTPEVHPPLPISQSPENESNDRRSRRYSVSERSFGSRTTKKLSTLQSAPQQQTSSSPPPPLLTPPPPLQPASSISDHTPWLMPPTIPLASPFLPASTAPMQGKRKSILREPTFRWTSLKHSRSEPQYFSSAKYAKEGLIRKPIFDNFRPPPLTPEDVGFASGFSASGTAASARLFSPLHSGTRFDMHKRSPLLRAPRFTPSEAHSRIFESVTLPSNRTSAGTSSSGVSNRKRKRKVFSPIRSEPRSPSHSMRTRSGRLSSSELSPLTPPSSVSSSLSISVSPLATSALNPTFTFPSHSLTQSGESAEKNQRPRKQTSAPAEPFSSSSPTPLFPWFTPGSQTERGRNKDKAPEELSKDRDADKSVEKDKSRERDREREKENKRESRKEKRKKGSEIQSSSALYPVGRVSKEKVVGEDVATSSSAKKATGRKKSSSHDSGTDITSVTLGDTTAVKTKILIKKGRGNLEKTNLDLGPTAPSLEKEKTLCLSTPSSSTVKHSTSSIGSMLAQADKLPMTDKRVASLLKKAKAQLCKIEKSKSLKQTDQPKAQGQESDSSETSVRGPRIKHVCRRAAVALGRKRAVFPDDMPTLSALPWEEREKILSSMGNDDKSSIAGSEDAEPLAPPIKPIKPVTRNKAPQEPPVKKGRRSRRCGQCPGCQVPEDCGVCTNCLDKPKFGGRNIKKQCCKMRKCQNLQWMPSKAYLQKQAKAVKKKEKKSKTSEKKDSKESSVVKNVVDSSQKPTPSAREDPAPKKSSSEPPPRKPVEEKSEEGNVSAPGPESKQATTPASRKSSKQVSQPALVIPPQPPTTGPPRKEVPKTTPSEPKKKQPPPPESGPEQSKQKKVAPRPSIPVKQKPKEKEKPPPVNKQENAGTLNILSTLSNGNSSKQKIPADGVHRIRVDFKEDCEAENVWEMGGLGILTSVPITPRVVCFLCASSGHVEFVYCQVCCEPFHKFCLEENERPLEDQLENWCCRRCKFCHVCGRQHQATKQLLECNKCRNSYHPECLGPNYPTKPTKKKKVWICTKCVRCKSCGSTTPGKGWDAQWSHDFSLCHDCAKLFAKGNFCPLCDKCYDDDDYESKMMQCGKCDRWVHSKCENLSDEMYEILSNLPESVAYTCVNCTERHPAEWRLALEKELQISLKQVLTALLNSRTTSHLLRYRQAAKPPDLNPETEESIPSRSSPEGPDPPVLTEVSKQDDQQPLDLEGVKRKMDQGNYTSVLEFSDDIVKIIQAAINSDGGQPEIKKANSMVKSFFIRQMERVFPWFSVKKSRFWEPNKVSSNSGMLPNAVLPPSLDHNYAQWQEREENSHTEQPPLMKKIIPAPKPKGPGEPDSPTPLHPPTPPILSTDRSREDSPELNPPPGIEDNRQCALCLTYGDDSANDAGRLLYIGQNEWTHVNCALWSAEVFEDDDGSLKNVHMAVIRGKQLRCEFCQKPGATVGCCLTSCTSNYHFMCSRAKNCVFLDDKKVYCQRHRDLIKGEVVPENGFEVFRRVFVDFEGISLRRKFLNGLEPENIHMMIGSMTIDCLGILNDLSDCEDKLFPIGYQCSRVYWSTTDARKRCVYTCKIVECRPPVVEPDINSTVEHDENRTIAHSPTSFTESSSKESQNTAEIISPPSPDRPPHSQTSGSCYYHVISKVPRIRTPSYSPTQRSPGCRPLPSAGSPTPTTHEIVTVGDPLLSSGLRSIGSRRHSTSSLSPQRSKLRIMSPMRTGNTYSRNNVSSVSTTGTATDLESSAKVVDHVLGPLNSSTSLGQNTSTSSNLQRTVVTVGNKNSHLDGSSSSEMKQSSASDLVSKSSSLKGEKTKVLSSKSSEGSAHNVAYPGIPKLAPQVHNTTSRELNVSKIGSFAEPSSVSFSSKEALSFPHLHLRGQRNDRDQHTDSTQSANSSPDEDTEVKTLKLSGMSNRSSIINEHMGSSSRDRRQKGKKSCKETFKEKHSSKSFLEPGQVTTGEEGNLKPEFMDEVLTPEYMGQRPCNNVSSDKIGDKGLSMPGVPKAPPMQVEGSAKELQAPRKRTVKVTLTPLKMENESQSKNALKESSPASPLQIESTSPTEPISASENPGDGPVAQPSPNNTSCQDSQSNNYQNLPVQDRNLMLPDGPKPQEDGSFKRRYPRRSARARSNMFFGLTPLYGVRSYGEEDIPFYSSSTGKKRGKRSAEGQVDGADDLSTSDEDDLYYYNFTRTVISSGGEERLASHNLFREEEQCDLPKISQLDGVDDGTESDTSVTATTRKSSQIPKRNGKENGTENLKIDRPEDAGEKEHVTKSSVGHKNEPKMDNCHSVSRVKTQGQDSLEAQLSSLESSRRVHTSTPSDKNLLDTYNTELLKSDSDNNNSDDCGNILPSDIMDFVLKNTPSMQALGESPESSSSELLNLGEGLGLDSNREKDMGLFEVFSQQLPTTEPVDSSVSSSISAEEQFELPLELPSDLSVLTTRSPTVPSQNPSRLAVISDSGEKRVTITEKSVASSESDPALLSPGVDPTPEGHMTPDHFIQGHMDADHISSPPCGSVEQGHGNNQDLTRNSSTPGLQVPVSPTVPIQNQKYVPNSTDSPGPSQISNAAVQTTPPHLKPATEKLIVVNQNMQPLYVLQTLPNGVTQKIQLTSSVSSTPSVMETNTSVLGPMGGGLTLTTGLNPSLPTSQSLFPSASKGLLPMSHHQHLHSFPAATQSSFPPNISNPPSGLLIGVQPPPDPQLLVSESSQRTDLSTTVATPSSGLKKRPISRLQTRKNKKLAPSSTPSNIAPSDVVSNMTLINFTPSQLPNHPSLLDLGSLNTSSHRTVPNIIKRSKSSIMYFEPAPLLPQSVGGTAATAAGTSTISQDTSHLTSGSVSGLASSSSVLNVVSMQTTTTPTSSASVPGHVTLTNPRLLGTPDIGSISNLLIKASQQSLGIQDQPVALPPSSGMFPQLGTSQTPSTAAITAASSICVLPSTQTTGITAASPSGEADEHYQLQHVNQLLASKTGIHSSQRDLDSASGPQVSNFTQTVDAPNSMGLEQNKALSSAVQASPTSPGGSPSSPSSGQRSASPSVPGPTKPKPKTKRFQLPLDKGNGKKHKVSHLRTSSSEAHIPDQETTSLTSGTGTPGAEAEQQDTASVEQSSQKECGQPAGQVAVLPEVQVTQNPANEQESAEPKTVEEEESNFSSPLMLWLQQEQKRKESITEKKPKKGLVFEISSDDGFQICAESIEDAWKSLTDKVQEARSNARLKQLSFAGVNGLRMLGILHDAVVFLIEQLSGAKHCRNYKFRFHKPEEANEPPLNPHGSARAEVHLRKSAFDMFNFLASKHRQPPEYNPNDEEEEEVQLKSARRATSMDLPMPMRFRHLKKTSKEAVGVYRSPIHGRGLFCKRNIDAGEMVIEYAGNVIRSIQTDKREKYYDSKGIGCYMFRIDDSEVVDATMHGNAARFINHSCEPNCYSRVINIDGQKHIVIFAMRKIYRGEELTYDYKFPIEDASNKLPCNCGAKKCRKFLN
#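 Steps: dispense CXXC domain solution (7 uM) → pin compounds or unlabeled HOX-A9 DNA control → 5 min ambient → add FLSN-HOX-A9 solution (50 nM) → spin → 30 min ambient → fluorescence polarization. Tris pH 7.5/NaCl/DTT/BSA buffer.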
# AT treatment – qHTS Assay for Identifying a Potential Treatment of Ataxia-Telangiectasia | F2112 A-T fibroblasts, KAP-1 phosphorylation AlphaLISA; neocarzinostatin DNA damage 30 min before lysis | 320,000 compounds, 0.19% hits | Potency, µM (titrated, usually from 57.5 µM), without a hit: top-dose activation, most hits filed as activators | AID 485349, 2010; also: potency is read from the fitted curve at half-maximal effect; % of control where 0% means no effect; nearly all actives have a fitted effect of over 45% in size
#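 ATM-like activity read as KAP-1 phosphorylation via AlphaLISA donor/acceptor antibody pairs after lysis and 6 hr at 25C. Cells were ATM-null patient fibroblasts (F2112, hTERT), dosed 60 min, then exposed to the DSB inducer NCS for 30 min.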
# Menin-MLL FL inh – qHTS Assay for Inhibitors Targeting the Menin-MLL Interaction in MLL Related Leukemias: Competition With Fluorescein Labeled MLL-derived Peptide | Fluorescence polarization, fluorescein-MLL peptide displacement from menin | FP activity change, % at 61.4 µM | 290,000 tested, under 10 active | AID 1766, 2009; active = well fitted curve in the direction sought with a large enough effect in the polarisation, not every such curve was filed as active; inconclusive = small, poorly fitted or top-dose-only effect, or effect the other way, or a change in a side signal; inactive = no such curve, though single readings can be large or run the other way; the % refers to the polarisation; also: % of control where 0% means no effect
# * hit, by the source's call; ? = inconclusive; . = no result given; [ ] = remark or other dose. A selection: hits, their analogues and other compounds. The true share with any hit is near 0.29%. Unless noted, calls follow the shape of the dose curve; as a rule, active = well fitted curve in the direction sought with a large enough effect; inconclusive = small, poorly fitted or top-dose-only effect, or another doubt; inactive = no such curve, though single readings can be large; an effect the other way counts as inactive or inconclusive.
SMILES,Menin-MLL TR inh,Mm-Cpn inhibitor,CXXC DNA block,AT treatment,Menin-MLL FL inh
C/C(CCC(=O)OC[C@@H]1O[C@H](C#Cc2ccccc2)C=C[C@@H]1Oc1ccc(C)cc1)=N/OC[C@@H](C)[C@H](OCc1ccccc1)C(C)C,-2%[11.7 µM],.,.,.,-1[11.7 µM]
O=C(O)c1ccc(Nc2c3ccccc3nc3ccccc23)cc1,-21%,0%,1%,28µM*,-1
CC(C)C(=O)Nc1nc(-c2ccc(S(=O)(=O)N3CCOCC3)cc2)cs1,.,-12%,4%,13µM*,.
COc1cccc(/C=C2/C(=O)NN(c3ccccc3)C2=O)c1,0%,3%,-3%,5%,-4
Cc1ccc(-c2nc3ccccc3c(=O)n2O)cc1,-2%,0%,16%,16%,4
O=C(NC(CC1CCCCC1)C(=O)O)c1ccccc1 (stereo unspecified),.,-2%,.,25µM*,.
O=C(COc1cccc(Cl)c1)Nc1nc(-c2ccc(S(=O)(=O)N3CCOCC3)cc2)cs1,?,40µM*,17%,.,7
O=C(NNCS(=O)(=O)O)c1ccncc1,.,.,-15%,.,.
NC(=O)[C@@H]1CC2(CC(c3cccc(NC(=O)CC(c4ccccc4)c4ccccc4)c3)=NO2)CN1C(=O)COc1ccc(Cl)cc1 (stereo partly specified),.,-14%,9%,35µM*,14
Oc1cccc(Nc2c3ccccc3nc3ccccc23)c1,32µM*,-4%,3%,26%,-28
COc1ccccc1OC(C)C(=O)Nc1nc(-c2ccc(S(=O)(=O)N3CCOCC3)cc2)cs1 (stereo unspecified),4%,?,-5%,0%,1
Cc1cccc([C@@H]2[C@@H]3C(=O)N(Cc4ccccc4)C(=O)[C@@H]3[C@]3(Cc4ccc(Cl)cc4)C(=O)N(c4ccc(Br)cc4)C(=O)N23)c1,20µM*,-1%,19%,1%,0
O=C1CCC[C@@H](C2=CCCCC2=O)C1,22%[11.7 µM],.,.,.,-5[11.7 µM]
CC(=O)Nc1ccc(O)c(-c2nc3ccccc3s2)c1,?,-19%,3%,8%,-3
COc1ncc2ncc(=O)n(C3CC3)c2n1,-6%,.,.,.,?
c1ccc(Nc2ccnc(Nc3ccccc3)n2)cc1,.,2%,21%,20µM*,-1
CC(=O)OCCCN1C(=O)c2cccc3cc(Br)cc(c23)C1=O,-22%,-4%,-6%,-8%,-1
CCc1ccc(C2C(C#N)=C(N)SC(N)=C2C#N)s1,2%,35µM*,69%,-13%,-3
O=C1C(Cl)=C(Nc2ccccc2)C(=O)c2ccccc21,?,-1%,-4%,5µM*,3
CCCCCC(O)(c1ccccc1)C(CN1CCOCC1)c1ccccc1 (stereo unspecified),?,-1%,0%,32µM*,-2
C(=N\Nc1ccccn1)/c1c[nH]c2ccccc12,.,-4%,1%,5µM*,1
FC(F)Oc1ccc(-n2cc(-c3ccccc3)[n+]3c2CCCCC3)cc1,.,1%,-2%,14µM*,1
CCCCCCCCCCC(C)=O,-6%,.,.,.,5
COc1ccc(/C=N/Nc2cc(C)nc3ccc(Br)cc23)cc1,16µM*,-1%,-10%,-23%,-22
COc1cc(/C=N/Nc2nc(=O)[nH]nc2C)ccc1O,.,1%,23%,-50%,23
CCCCCCOC(=O)C[N+](C)(C)CCOC1CC2CCC1(C)C2(C)C (stereo unspecified),16µM*,-3%,3%,23%,-4
CCN1/C(=C/C=C/C=C/C=C/c2sc3ccccc3[n+]2CC)Sc2ccccc21,?,-3%,?,13%,?

# Screens from PubChem.
